# Most compounds without a hit are left out; they make up all but 4.5% or so of the library.
# hcDAF-12 act – H. contortus DAF-12 nuclear receptor activators, primary screen, cell-based, luminescence, HEK293, lit1-tk-luc reporter; HEK293 hcDAF-12 lit1-tk-luc reporter; 0% DMSO, 100% Δ7-dafachronic acid; activation, % at 6.8 µM; hit rate 1.4% among 370,000;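 active = activation above the mean of all tested compounds plus 3 SD, cut at about 5.5% in these data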;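 note: 100% = response to 3 µM Δ7-dafachronic acid high control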
# hgDAF-12 ag – H. glycines DAF-12 receptor agonists, primary screen, cell-based, luminescence, HEK293, GAL4 fusion, UAS-luciferase; HEK293 GAL4-hgDAF12 UAS-luciferase reporter, agonist luminescence; normalized to butyrate control; hit rate 1.8% among 370,000; AID 687014, 2013; Nuclear hormone receptor DAF-12 (Heterodera glycines), GAL4 fusion; activation, % at 6.8 µM;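 active = activation above a cutoff set at the mean of all screened compounds plus 3 SD, cut at about 10% in these data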;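 note: 0% = DMSO wells and 100% = sodium butyrate wells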
# FXN GAA850 act – FXN promoter activators, primary screen, cell-based, luciferase luminescence, HEK293 lucGAA850 | HEK293 lucGAA850 FXN promoter luciferase reporter, 24 h; percent of 10 µM SAHA response | activation, % at 6 µM | hit rate 0.56% among 360,000 | AID 540364, 2011;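 active = activation above the average of all compounds screened plus 3 SD, cutoff fixed separately per campaign, cut at about 7.5% in these data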;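 note: 0% = DMSO wells and 100% = 10 µM SAHA wells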
# ssDAF-12 act – S. stercoralis DAF-12 nuclear receptor activators, primary screen, cell-based, luminescence, HEK293, GRIP1 co-expression, lit1-tk-luc; AID 652126, 2013; HEK293 ssDAF-12/GRIP1 lit1-tk-luc reporter; % of 3 µM dafachronic acid response; Nuclear hormone receptor DAF-12 (Strongyloides stercoralis); activation, % at 6.8 µM; hit rate 1% among 370,000;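 active = activation above the mean over all tested compounds plus 3 SD, cut at about 0.9% in these data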;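 note: 0% = DMSO-only wells and 100% = 3 µM delta7-dafachronic acid wells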
# DAX1 inh-1 – DAX1 (NR0B1) inhibitors, primary screen, cell-based, HEK293, Gal4-DAX1, luciferase luminescence | Nuclear receptor subfamily 0 group B member 1 (Homo sapiens), P51843 | HEK293 Gal4-DAX1 luciferase reporter | inhibition, % at 6.75 µM | hit rate 0.99% among 340,000 | AID 504766, 2011;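 active = inhibition above the mean over all tested compounds plus 3 SD, cut at about 4.2% in these data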;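 note: 0% = DAX1-transfected cells with DMSO and 100% = empty-vector control cells with DMSO; inhibition shows as a rise in luminescence from relieved DAX1 repression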
# Target sequence (P51843 207-470 limits assumed): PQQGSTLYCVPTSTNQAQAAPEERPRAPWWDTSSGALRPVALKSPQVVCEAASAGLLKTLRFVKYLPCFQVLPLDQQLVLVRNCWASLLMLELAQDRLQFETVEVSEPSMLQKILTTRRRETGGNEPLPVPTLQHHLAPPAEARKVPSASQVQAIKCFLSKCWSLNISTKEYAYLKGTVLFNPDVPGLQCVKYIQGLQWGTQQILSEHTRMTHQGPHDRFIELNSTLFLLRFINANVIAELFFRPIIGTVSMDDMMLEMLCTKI
# DAX1 inh-2 – DAX1 (NR0B1) inhibitors on StAR promoter, primary screen, cell-based, luminescence, SF-1 (NR5A1), full-length DAX-1. AID 652010, 2013. hit rate 1.1% among 370,000. HEK293T StAR-luciferase reporter, SF-1/DAX-1 repression relief. inhibition, % at 6.8 µM;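 active = inhibition above the mean over all tested compounds plus 3 SD, cut at about 3.6% in these data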;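 note: 0% = DAX-1 cells with DMSO and 100% = cells lacking DAX-1 with DMSO; higher inhibition means more luminescence from relief of DAX-1 repression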
# Numbers without * were called inactive; . = not tested or not shown.
SMILES,hcDAF-12 act,hgDAF-12 ag,FXN GAA850 act,ssDAF-12 act,DAX1 inh-1,DAX1 inh-2
Cc1ccc2c(c1)C1CS(=O)(=O)N(CC(C)C)C(=O)N1C2 (stereo unspecified),4,9,.,-1,.,3
CC(=O)c1ccc(S(=O)(=O)N(C)CCCC(=O)N2CCN(c3ncccn3)CC2)cc1,-2,-2,2,-1,0,-1
COc1ccccc1CC(=O)NCC(c1ccco1)N1CCCCC1 (stereo unspecified),-2,3,1,-2,4.6*,1
CCc1ccc(Cn2nnc(C(=O)Nc3cccc(C)c3)c2N)cc1,-1,3,2,-1,4.3*,0
C=C(C)Cn1c(=O)c(NC(=O)c2ccccc2)c2n(c1=S)CCC2,1,2,1,-1,0,0
C/C(=N\NC(=O)CCC(=O)Nc1ccc(C)c(C)c1)C1CC1,-2,0,1,-1,0,-2
COc1cccc([C@@H]2NC(=O)C/C=C/[C@H](C)[C@H](c3cccc(OC)c3)NC(=O)C/C=C/[C@@H]2C)c1,0,-2,.,0,.,-1
CCOC(=O)c1sc(Nc2nc(OC)cc(OC)n2)nc1C,3,-1,.,0,.,-1
Nc1nnc2cc(Cl)ccc2n1,-1,6,1,-1,0,-1
C/C(=N\NC(=O)COc1ccccc1-c1ccccc1)c1ccccn1,0,-10,6,-2,-2,4.0*
O=c1c(-c2ccccc2)n[nH]c2ccccc12,5,11*,3,1,2,2
C/C(=N\N1C(=O)c2ccccc2NC1c1ccco1)c1ccccc1O (stereo unspecified),1,9,1,0,6.1*,3
COc1ccc(CCNC(=O)NC23CC4CC(CC(C4)C2)C3)cc1,3,4,2,-1,1,0
COc1cccc(NC(=O)c2cccs2)c1,5,13*,2,-1,-1,1
C=CCN1C(=O)[C@@H](CC(=O)N2CCC(c3ccccc3)CC2)[C@]2(C(=O)OCC)CCCCC/C=C/12,-2,-3,.,-1,.,0
O=C(CN(c1cccc(Cl)c1)S(=O)(=O)c1ccc(Cl)cc1)N1CCc2ccccc2C1,1,-1,0,-2,0,-1
Nc1cc(=O)[nH]c(SCC(=O)Nc2ccc(S(=O)(=O)N3CCCC3)cc2)n1,0,9,-1,-2,4.3*,-1
Cn1c(Cc2c[nH]c3ccccc23)n[nH]c1=S,4,1,3,1.0*,1,1
COc1ccc(C2=Cc3ccc(OC(C)=O)cc3OC2)cc1,1,7,3,0,5.5*,2
O=C(Cc1ccc(Cl)cc1)c1ccc(O)cc1,1,6,3,-1,4.9*,1
CCCCCCCCCCCCN1[C@@H](CC(=O)O)c2cc(F)ccc2S1(=O)=O,2,0,2,0,1,0
C=CCNC(=O)C1(S(=O)(=O)c2ccccc2)CC=CC1,0,1,1,-1,5.2*,1
COc1ccc(S[C@]2(C(=O)N3CCN(c4ncccn4)CC3)CC(=O)N(S(=O)(=O)c3ccc(F)cc3)[C@@H]2c2ccc(OC)cc2)cc1,-1,1,.,-2,.,-3
CC(C)N(Cc1ccccc1)C(=O)COC(=O)c1c(F)cccc1F,0,-2,0,0,-1,0
COCCCNC(=O)COc1ccc(Cl)c(C)c1,-1,-2,1,-1,-1,-1
Cc1ccc(S(=O)(=O)Oc2cccc(N3C(=O)C4CC=CCC4C3=O)c2)cc1 (stereo unspecified),0,0,0,-2,8.0*,0
Cc1cc(Br)cn2c(Cc3ccccc3C(F)(F)F)c(-c3cccc(Br)c3)nc12,-1,-4,.,-1,.,-1

# Screening results: PubChem BioAssay, The Scripps Research Institute Molecular Screening Center
